This passage reports Percent Effect results from ChEMBL document CHEMBL3988442, “University of Dundee, Small-Polar-MMV Screening Library” (2021).

Structures are written as SMILES.

In the first assay the target is T1, Aspartate--tRNA(Asp/Asn) ligase (Mycobacterium tuberculosis (strain ATCC 25618 / H37Rv)) (UniProt P9WFW3). Also: in the data most compounds retested in dose-response had high values.
T1 sequence (whole entry): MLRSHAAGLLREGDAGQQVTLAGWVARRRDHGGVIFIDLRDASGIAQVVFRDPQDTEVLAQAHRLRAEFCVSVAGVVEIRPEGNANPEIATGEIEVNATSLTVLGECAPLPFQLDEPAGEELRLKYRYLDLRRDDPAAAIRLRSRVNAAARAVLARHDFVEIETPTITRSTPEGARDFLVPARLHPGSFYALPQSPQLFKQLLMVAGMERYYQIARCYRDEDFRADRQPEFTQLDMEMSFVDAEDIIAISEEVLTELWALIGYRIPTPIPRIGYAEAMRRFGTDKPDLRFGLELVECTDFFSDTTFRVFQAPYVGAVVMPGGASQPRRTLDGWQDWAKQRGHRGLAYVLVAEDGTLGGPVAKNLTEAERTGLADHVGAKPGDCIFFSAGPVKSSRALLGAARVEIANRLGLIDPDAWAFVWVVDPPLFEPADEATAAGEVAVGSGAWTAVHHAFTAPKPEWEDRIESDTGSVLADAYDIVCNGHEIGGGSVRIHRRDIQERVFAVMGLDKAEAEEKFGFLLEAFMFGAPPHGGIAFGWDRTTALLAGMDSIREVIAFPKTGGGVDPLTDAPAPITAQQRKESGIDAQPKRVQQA
Nature of the assay: Assay for Asp RNA synthetase-1 from Mycobacterium tuberculosis. It counts as functional. Further details: scale not given: direction of the effect not stated beside the values. As to conditions: 30 µM.
Take `N#CCSCCCN1CCN(C(=O)c2ccc(Cl)cc2)CC1`: the Percent Effect amounted to 0.593%.

In the case of `Cc1cc(C)n(C2CCCN(C(=O)c3cccc4[nH]ncc34)C2)n1` (stereo not given), the Percent Effect was determined as 7.59%.

On to `Cc1nc(CN2CCC3(CCCN(Cc4cnn(C)c4)C3)C2=O)cs1` (stereo not given), for which the Percent Effect is -3.23%.

Consider `Cc1ncc2c(n1)CN(Cc1nnc(-c3occc3C)o1)CC2`, for which the Percent Effect was found to be 12.2%.

For the compound `Cc1nn(C(C)C)c(C)c1NC(=O)c1ccncc1`, the Percent Effect is -0.479%.

Regarding `CS(=O)(=O)NCCCNC(=O)c1cccnc1O`, the Percent Effect was determined as 5.28%.

Turning to `CCc1nccn1C1CCCN(C(=O)Cc2ccc(OC)c(F)c2)C1` (stereo not given), the Percent Effect was -7.86%.

As for `O=S(=O)(NCCN1CCCCC1Cn1cncn1)c1ccccc1` (stereo not given), the Percent Effect is 1.46%.

Take `O=C(CCNCC(F)(F)F)N1CCC(Nc2cccnn2)CC1`: the Percent Effect was 2.25%.

On to `CN(C)CC1CN(Cc2ccsc2)Cc2nccn2C1` (stereo not given), for which the Percent Effect was determined as 4.71%.

As for `CC(C)C(NC(=O)Cn1ccc(=O)n(C)c1=O)c1ccc(F)cc1` (stereo not given), the Percent Effect is 4.7%.

Consider `CCn1cc(NC(=O)CCc2ccc3c(c2)OCCCO3)cn1`, for which the Percent Effect was -3.45%.

Take `CC(C#N)CSc1ccccc1NCC(=O)NCc1ccccc1` (stereo not given): the Percent Effect was -8.08%.

On to `Cc1cc(C)c2c(OCC(=O)NC(C)C)nn(C)c2n1`, for which the Percent Effect was -1.15%.

Turning to `CCS(=O)(=O)N1CCC2(CCCN(Cc3cc(OC)ccc3F)C2)C1` (stereo not given), the Percent Effect is 0.836%.

With `CCc1noc(C(C)N2CCN(Cc3nc(C)c(C)o3)CC2)n1` (stereo not given), the Percent Effect was -6.81%.

Regarding `CC(=O)N1[C@H](Cn2cncn2)C[C@@H]2CN(S(C)(=O)=O)CC[C@@H]21`, the Percent Effect worked out at 2.85%.

Consider `Cc1ccn2cc(C(=O)N3CCCC3c3c(C)nn(C)c3C)nc2c1` (stereo not given), for which the Percent Effect was -1.79%.

Regarding `Cc1nc(C)n(CC2CCCCN2Cc2ncc(C(C)(C)C)o2)n1` (stereo not given), the Percent Effect is -7.07%.

On to `COc1ccc(OC)c(Sc2ncccc2C(=O)N(C)CCC#N)c1`, for which the Percent Effect was -6.44%.

As for `CS(=O)(=O)N1CCC(C(=O)NC(Cc2ccsc2)c2nccs2)CC1` (stereo not given), the Percent Effect is -5.91%.

In the case of `COCCc1noc(CN2CCCC2Cn2cc(C)cn2)n1` (stereo not given), the Percent Effect is -2.48%.

For the compound `CSCCC(=O)N1CCC(Oc2cc(C)ccc2F)(C(=O)O)CC1`, the Percent Effect was -1.34%.

On to `Cc1cnc(CN2CCC(N(C)Cc3nnc(C4CC4)n3C)C2)cn1` (stereo not given), for which the Percent Effect worked out at 5.06%.

Regarding `c1ccc(Cn2cc3c(n2)C(CNCc2ccco2)OCC3)nc1` (stereo not given), the Percent Effect amounted to 6.18%.

For `COc1c(CNC2CCc3cc(F)ccc32)c(C)nn1C` (stereo not given), the Percent Effect is -5.95%.

Turning to `O=S(=O)(NCc1ccccc1Cn1cncn1)C1CCCC1`, the Percent Effect came out at 1.56%.

As for `CCS(=O)(=O)CC(=O)NC(c1ccc(F)cc1)C1CCCC1` (stereo not given), the Percent Effect was -3.77%.

As to `COc1ccc(C(=O)N2CCCCC2Cn2cccn2)c(F)c1` (stereo not given), the Percent Effect stood at 3.52%.

Consider `CC(C)Cc1noc(CN2CCN(C(=O)c3ccco3)CC2)n1`, for which the Percent Effect was -0.114%.

`Cc1ccc(CCN2CCC(N(C)Cc3noc(C4CC4)n3)C2)cc1` (stereo not given): the Percent Effect was -2.9%.

As for `O[C@H]1[C@H](n2cc(-c3cccnc3)nn2)c2ccccc2C12CCNCC2`, the Percent Effect was -2.48%.

`O=C(CCC1CCCO1)NCc1ccnc(-n2cccn2)c1` (stereo not given): the Percent Effect was 7.84%.

As for `CC(C)(C#N)C(=O)N1CCCC(c2cc(C(F)(F)F)[nH]n2)C1` (stereo not given), the Percent Effect is -1.34%.

Consider `Cc1cc(C(=O)N2C[C@@H](C(=O)O)[C@H](c3ccccc3C)C2)c(C)o1`, for which the Percent Effect came to 6.11%.

Consider `CC(C)c1cc(NC(=O)c2ccc(NC3CC3)nc2)[nH]n1`, for which the Percent Effect was -1.67%.

As to `COc1ncccc1CNC(=O)c1cccc(C)n1`, the Percent Effect was -1.63%.

`O=C(O)CC1CN(Cc2ccccc2)CCO1` (stereo not given): the Percent Effect is -0.183%.

With `Cc1nn(C)c2c(N3CCN(C(=O)NC4CCCCC4)CC3)ncnc12`, the Percent Effect was -5.2%.

Consider `O=C(Cc1ccccc1)N1CCC2(CC(=O)N(c3ccsc3)C2)C1` (stereo not given), for which the Percent Effect is -3.62%.

For the next assay, the target named is Shiga toxin 2 (Escherichia coli O157:H7) (UniProt P09385+P09386). Nature of the assay: E. coli 0.157:H7 Shiga Toxin SOP - stx2 screening assay. The assay is classed as functional. Further details: scale not given: direction of the effect not stated beside the values. To be noted: 30 µM.
Consider `N#CCSCCCN1CCN(C(=O)c2ccc(Cl)cc2)CC1`, for which the Percent Effect is -35.2%.

As to `Cc1cc(C)n(C2CCCN(C(=O)c3cccc4[nH]ncc34)C2)n1` (stereo not given), the Percent Effect is -6.75%.

For `Cc1nc(CN2CCC3(CCCN(Cc4cnn(C)c4)C3)C2=O)cs1` (stereo not given), the Percent Effect is -23.7%.

On to `Cc1ncc2c(n1)CN(Cc1nnc(-c3occc3C)o1)CC2`, for which the Percent Effect was -43.7%.

For the compound `Cc1nn(C(C)C)c(C)c1NC(=O)c1ccncc1`, the Percent Effect was -15.8%.

Turning to `CS(=O)(=O)NCCCNC(=O)c1cccnc1O`, the Percent Effect was -16.3%.

Regarding `CCc1nccn1C1CCCN(C(=O)Cc2ccc(OC)c(F)c2)C1` (stereo not given), the Percent Effect is 4.47%.

With `O=S(=O)(NCCN1CCCCC1Cn1cncn1)c1ccccc1` (stereo not given), the Percent Effect came to 5.96%.

For `O=C(CCNCC(F)(F)F)N1CCC(Nc2cccnn2)CC1`, the Percent Effect was -14.2%.

Consider `CN(C)CC1CN(Cc2ccsc2)Cc2nccn2C1` (stereo not given), for which the Percent Effect is -1.56%.

In the case of `CC(C)C(NC(=O)Cn1ccc(=O)n(C)c1=O)c1ccc(F)cc1` (stereo not given), the Percent Effect is -13.7%.

Regarding `CCn1cc(NC(=O)CCc2ccc3c(c2)OCCCO3)cn1`, the Percent Effect is -47.1%.

Consider `CC(C#N)CSc1ccccc1NCC(=O)NCc1ccccc1` (stereo not given), for which the Percent Effect amounted to 21.2%.

Take `Cc1cc(C)c2c(OCC(=O)NC(C)C)nn(C)c2n1`: the Percent Effect was -0.409%.

As to `CCS(=O)(=O)N1CCC2(CCCN(Cc3cc(OC)ccc3F)C2)C1` (stereo not given), the Percent Effect is -3.7%.

On to `CCc1noc(C(C)N2CCN(Cc3nc(C)c(C)o3)CC2)n1` (stereo not given), for which the Percent Effect is 10.2%.

Turning to `CC(=O)N1[C@H](Cn2cncn2)C[C@@H]2CN(S(C)(=O)=O)CC[C@@H]21`, the Percent Effect is -36.4%.

In the case of `Cc1ccn2cc(C(=O)N3CCCC3c3c(C)nn(C)c3C)nc2c1` (stereo not given), the Percent Effect is -1.23%.

As to `Cc1nc(C)n(CC2CCCCN2Cc2ncc(C(C)(C)C)o2)n1` (stereo not given), the Percent Effect was -41%.

Regarding `COc1ccc(OC)c(Sc2ncccc2C(=O)N(C)CCC#N)c1`, the Percent Effect worked out at 13.3%.

In the case of `CS(=O)(=O)N1CCC(C(=O)NC(Cc2ccsc2)c2nccs2)CC1` (stereo not given), the Percent Effect amounted to 16.3%.

In the case of `COCCc1noc(CN2CCCC2Cn2cc(C)cn2)n1` (stereo not given), the Percent Effect is -2.29%.

`CSCCC(=O)N1CCC(Oc2cc(C)ccc2F)(C(=O)O)CC1`: the Percent Effect was -3.19%.

Take `Cc1cnc(CN2CCC(N(C)Cc3nnc(C4CC4)n3C)C2)cn1` (stereo not given): the Percent Effect worked out at 5.3%.

Take `c1ccc(Cn2cc3c(n2)C(CNCc2ccco2)OCC3)nc1` (stereo not given): the Percent Effect was -26.1%.

Turning to `COc1c(CNC2CCc3cc(F)ccc32)c(C)nn1C` (stereo not given), the Percent Effect worked out at 7.74%.

On to `O=S(=O)(NCc1ccccc1Cn1cncn1)C1CCCC1`, for which the Percent Effect was -9.86%.

With `CCS(=O)(=O)CC(=O)NC(c1ccc(F)cc1)C1CCCC1` (stereo not given), the Percent Effect was -1.68%.

Consider `COc1ccc(C(=O)N2CCCCC2Cn2cccn2)c(F)c1` (stereo not given), for which the Percent Effect was -7.04%.

With `CC(C)Cc1noc(CN2CCN(C(=O)c3ccco3)CC2)n1`, the Percent Effect was -20%.

Turning to `Cc1ccc(CCN2CCC(N(C)Cc3noc(C4CC4)n3)C2)cc1` (stereo not given), the Percent Effect was -69.9%.

Consider `O[C@H]1[C@H](n2cc(-c3cccnc3)nn2)c2ccccc2C12CCNCC2`, for which the Percent Effect worked out at 7.64%.

With `O=C(CCC1CCCO1)NCc1ccnc(-n2cccn2)c1` (stereo not given), the Percent Effect worked out at 21.6%.

Consider `CC(C)(C#N)C(=O)N1CCCC(c2cc(C(F)(F)F)[nH]n2)C1` (stereo not given), for which the Percent Effect is -11.7%.

As to `Cc1cc(C(=O)N2C[C@@H](C(=O)O)[C@H](c3ccccc3C)C2)c(C)o1`, the Percent Effect is -22%.

Turning to `CC(C)c1cc(NC(=O)c2ccc(NC3CC3)nc2)[nH]n1`, the Percent Effect is -52%.

Consider `COc1ncccc1CNC(=O)c1cccc(C)n1`, for which the Percent Effect is -24.7%.

Turning to `O=C(O)CC1CN(Cc2ccccc2)CCO1` (stereo not given), the Percent Effect was -5.59%.

As for `Cc1nn(C)c2c(N3CCN(C(=O)NC4CCCCC4)CC3)ncnc12`, the Percent Effect was -44.8%.

Consider `O=C(Cc1ccccc1)N1CCC2(CC(=O)N(c3ccsc3)C2)C1` (stereo not given), for which the Percent Effect was -10.4%.
